For part of these data: Potency and affinity values are given separately. Inconclusive results are not listed. A number with no mark means an inactive call. This is one part of the list. Entries that show only a call come without a potency. Activity calls are given as the source filed them.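 How the source made its calls, unless noted: active means signal drop whose fitted half-maximal concentration is at most twice the top valid dose, in every test run; inconclusive means mixed calls across runs, poor fit, or flat 30 to 70% inhibition; inactive means wrong direction, flat within 30%, or potency beyond limit.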
Legend:
[1] = PAX8 transcriptional activity inhibition in RMG-I – RMG-I cells, luciferase, cherry-pick, dose response (AID 687027;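 active means every replicate test run called active, with the signal dropping as expected and potency within twice the top valid dose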)
[2] = IOSE-T80 viability loss, PAX8-independent line – cell-based, cherry-pick, selectivity assay for PAX8 inhibitor project, dose response (AID 687032;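 active means fitted half-maximal concentration for viability loss no higher than twice the top valid dose, in every repeat run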;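 further: cells exposed to compound for 96 h before reading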)
[3] = CMV-driven luciferase expression suppression in HEK293 – cell-based, luminescence, dry powder, counter-screen for Pax8 inhibitor project, dose response (AID 743020;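 active means signal-lowering compounds whose fitted half-maximal concentration is at or below twice the top tested dose in every run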;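 further: HEK293 cells stably expressing the CMV luciferase reporter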)
[4] = general cell-killing toxicity readout – plate reader, dry powder samples, cytotoxicity control for PAX8 inhibitor project, dose response (AID 743021; call rule not given here)
[5] = IGROV1 cell killing – plate reader, dry powder samples, PAX8 inhibitor project, dose response (AID 743043; call rule not given here;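 further: more negative means fewer viable cells or more cytotoxicity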)
[6] = OVCAR-3 cell viability loss – plate reader, dry powder samples, PAX8 inhibitor project, dose response (AID 743044; call rule not given here); settings: max activity: at 35 µM, stronger effect = lower value unless noted
[7] = toxicity toward immortalized ovarian surface epithelium – cell-based, plate reader, dry powder samples, cytotoxicity control for PAX8 inhibitor project, dose response (AID 743045; call rule not given here;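 further: more negative values mean more cell killing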)
[8] = A2780 cell killing – plate reader, dry powder samples, cytotoxicity control, dose response (AID 743046; call rule not given here)
[9] = OVCAR8 cell viability loss – plate reader, dry powder samples, PAX8 project, dose response (AID 743197; call rule not given here)
[10] = RMG-1 ovarian cancer cell viability loss – cherry-pick, dose response (AID 687029);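 further: cells exposed to compound for 96 hours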
[11] = small-molecule DNA binding by polarization – biochemical, fluorescence polarization, cherry-pick, counter-screen for EWS/Fli inhibitor project, dose response (AID 720586;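 active means fitted curve reaches a 35% signal fall AC35 below twice the sample's top valid tested dose, actives reach about 48 µM in these data; inactive means the rest, including activity in the rising direction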;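 further: lower polarization ratio signals compound binding to DNA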)

SMILES: CNC[C@H]1Oc2ccc(NC(=O)NC(C)C)cc2CC(=O)N([C@@H](C)CO)C[C@@H]1C
- outcome [1]: inactive
- outcome [2]: inactive
- outcome [3]: inactive
- outcome [4]: inactive
- outcome [5]: inactive
- max activity [6]: 12.2% [at 2.1 µM, stronger effect = lower value]
- outcome [7]: inactive
- outcome [8]: inactive
- outcome [9]: inactive

SMILES: CCOc1ccccc1NC(=O)c1nc(S(=O)(=O)Cc2cccc(C)c2)ncc1Cl
- outcome [10]: inactive

SMILES: CC(=O)/C=C/n1c(=S)oc2ccccc21
- outcome [10]: inactive

SMILES: Nc1nc(Sc2ccc([N+](=O)[O-])c3nonc23)c2[nH]cnc2n1
- outcome [10]: inactive

SMILES: O=C(NCc1ccco1)C1CCCN(S(=O)(=O)c2ccc(Br)cc2)C1 (stereo not given)
- outcome [1]: inactive
- outcome [3]: inactive
- outcome [4]: inactive

SMILES: CCCNC(=O)COc1nc2ccccc2nc1N1CCOCC1
- outcome [1]: inactive
- outcome [3]: inactive
- outcome [4]: inactive

SMILES: COc1ccccc1CNC(=O)c1ccc2nc3[nH]c4ccccc4c3nc2c1
- outcome [1]: inactive
- outcome [2]: inactive
- outcome [4]: inactive

SMILES: CCSc1cc(N2CCOCC2)nc(-c2ccc(Cl)cc2)n1
- outcome [1]: inactive
- outcome [3]: inactive
- outcome [4]: inactive

SMILES: CC1CN(CC(O)COC(c2ccccc2)c2ccccc2)CC(C)O1 (stereo not given)
- outcome [1]: inactive
- outcome [3]: inactive
- outcome [4]: inactive

SMILES: CCOc1ccc(-n2c(=S)sc3c(=O)[nH]c(SCC(=O)NCC4CCCO4)nc32)cc1 (stereo not given)
- outcome [1]: inactive
- outcome [3]: inactive
- outcome [4]: inactive

SMILES: Cc1nnc(N/N=C/c2cc(C)n(-c3ccc(F)cc3)c2C)n1N
- outcome [1]: inactive
- outcome [3]: inactive
- outcome [4]: inactive

SMILES: CCS(=O)(=O)c1ncc(Cl)c(C(=O)Nc2ccc(S(=O)(=O)N3CCC(C)CC3)cc2)n1
- outcome [10]: inactive

SMILES: COc1ccc2nc(C)cc(N/N=C/c3cccc(OC)c3O)c2c1
- outcome [10]: inactive

SMILES: Nc1nc(N)c2c(ccc3c2ccn3Cc2cccc([N+](=O)[O-])c2)n1
- outcome [10]: inactive

SMILES: CC(C)(C)OC(=O)NCCCC[C@H](NC(=O)c1[nH]cnc1C(=O)Nc1ccc(CNC(=O)OC(C)(C)C)cc1)C(=O)OC(C)(C)C
- outcome [10]: inactive

SMILES: Cc1onc(C(=O)N2CCN(C(c3ccccc3)c3ccccc3)CC2)c1[N+](=O)[O-]
- outcome [10]: inactive

SMILES: CN=c1scc(-c2ccccc2F)n1/N=C/c1ccc[nH]1
- outcome [10]: inactive

SMILES: Cc1cc(Nc2ccc3c(c2)OCCO3)c2ccccc2n1
- outcome [1]: inactive
- outcome [4]: inactive

SMILES: CCCCn1c(O)c(N=NC(=O)Cn2c(C(F)(F)F)nc3ccccc32)c2ccccc21
- outcome [1]: inactive
- outcome [3]: inactive
- outcome [4]: inactive

SMILES: COc1cccc(CC(=O)Nc2nc3c(s2)C(=O)CC(C)(C)C3)c1
- outcome [1]: inactive
- outcome [3]: inactive

SMILES: O=S(=O)(NCC1CCCO1)c1cnc(Cl)c(Br)c1 (stereo not given)
- outcome [1]: inactive
- outcome [3]: inactive
- outcome [4]: inactive

SMILES: N#Cc1nccnc1S(=O)(=O)c1cccs1
- outcome [10]: inactive

SMILES: COc1ccc2c(COC(=O)CNC(=O)C34CC5CC(CC(C5)C3)C4)cc(=O)oc2c1
- outcome [1]: inactive
- outcome [4]: inactive

SMILES: COc1ccc(C(=O)NC(=S)NNC(=O)c2c(-c3ccccc3)noc2C)cc1
- outcome [1]: inactive
- outcome [4]: inactive

SMILES: CNC[C@@H]1Oc2ccc(NC(=O)NC(C)C)cc2CC(=O)N([C@@H](C)CO)C[C@@H]1C
- outcome [1]: inactive
- outcome [3]: inactive
- outcome [4]: inactive
- outcome [5]: inactive
- max activity [6]: 22.5% [at 0.5 µM, stronger effect = lower value]
- outcome [7]: inactive
- outcome [8]: inactive
- outcome [9]: inactive

SMILES: Nc1nc(=S)c2ncn([C@@H]3O[C@H](CO)[C@@H](O)[C@H]3O)c2[nH]1
- outcome [10]: inactive

SMILES: CCCCCN=C(N)N/N=C/c1c[nH]c2ccc(OC)cc12
- outcome [10]: inactive

SMILES: COc1cccc(S(=O)(=O)NCC(=O)Nc2ccc(C(C)(C)C)cc2)c1
- outcome [1]: inactive
- outcome [2]: inactive
- outcome [4]: inactive

SMILES: Cc1cc(CN(C)C(=O)c2cc(COc3ccc4ncccc4c3)on2)on1
- outcome [1]: inactive
- outcome [3]: inactive
- outcome [4]: inactive

SMILES: C[C@@H]1CN([C@@H](C)CO)C(=O)Cc2cc(NS(=O)(=O)c3ccc(Cl)cc3)ccc2O[C@H]1CN(C)Cc1ccc(C(F)(F)F)cc1
- outcome [1]: inactive
- outcome [2]: inactive
- outcome [3]: inactive
- outcome [4]: inactive
- outcome [5]: inactive
- max activity [6]: 14.3% [at 0.26 µM, stronger effect = lower value]
- outcome [7]: inactive
- outcome [8]: inactive
- outcome [9]: inactive

SMILES: CCN1CCN(Cc2ccc(NC(=O)c3ccc(C)c(NC(=O)C(=O)c4c[nH]c5ccccc45)c3)cc2C(F)(F)F)CC1
- outcome [10]: inactive

SMILES: COc1ccc(NC(=O)N2CCCCN3[C@@H](CO)[C@@H](c4ccc(C#Cc5ccccc5)cc4)[C@@H]3C2)cc1
- outcome [10]: inactive

SMILES: O=C(CCC(=O)c1ccccc1)NCCc1c[nH]c2ccccc12
- outcome [1]: inactive
- outcome [3]: inactive
- outcome [4]: inactive

SMILES: NC1=CC(=O)C(=O)c2cccnc21
- outcome [10]: inactive
- outcome [2]: inactive
- AC35 [11]: inactive
- outcome [4]: inactive

SMILES: COc1ccc(C#Cc2ccc([C@H]3[C@@H](CO)N4CCCCN(C(=O)Nc5cccc(F)c5)C[C@H]34)cc2)cc1
- outcome [10]: inactive
- outcome [2]: inactive

SMILES: C=CCOc1ccccc1CN(C(=O)CCl)c1ccc2c(c1)OCO2
- outcome [10]: inactive
- outcome [2]: inactive

SMILES: Cc1nn(-c2ccccc2)c(Cl)c1CN(C(=O)CCl)c1ccc(Cl)cc1
- outcome [10]: inactive
- outcome [2]: inactive

SMILES: COC(=O)C1=C(C)N(Cc2ccc(C(F)(F)F)cc2)C(=NCc2ccccc2)NC1c1cccc(Cl)c1 (stereo not given)
- outcome [10]: inactive
- outcome [2]: inactive

SMILES: CC(=O)n1cc(N(C(=O)CCl)c2ccccc2)c2ccccc21
- outcome [10]: inactive
- outcome [2]: inactive

SMILES: OCC1OC(n2cnc3c(NCc4ccco4)ncnc32)C(O)C1O (stereo not given)
- outcome [10]: inactive
- outcome [2]: inactive

SMILES: CN1CCN(CCCNC(=O)c2ccc(/C=C3\Oc4ccccc4N(Cc4ccc(Cl)cc4)C3=O)cc2)CC1
- outcome [10]: inactive
- outcome [2]: inactive

SMILES: COc1ccc(/C=N/Nc2cc(C)nc3ccc(Br)cc23)cc1
- outcome [10]: inactive
- outcome [2]: inactive

SMILES: COc1cccc(NC(=O)Nc2nc(-c3ccc(OC)c(OC)c3)cs2)c1
- outcome [10]: inactive
- outcome [2]: inactive

SMILES: O=c1cc(-c2ccc(O)cc2)oc2ccc3ccccc3c12
- outcome [10]: inactive
- outcome [2]: inactive

SMILES: COc1ccc(NC(=O)c2cc([N+](=O)[O-])ccc2O)cc1
- outcome [10]: inactive
- outcome [2]: inactive

SMILES: CN(C[C@H]1N[C@@H](CO)[C@@H]1c1ccc(-c2cccnc2)cc1)C(=O)c1ccccc1
- outcome [10]: inactive
- outcome [2]: inactive

SMILES: COc1ccccc1N(C(=O)CCl)c1cn(C(C)=O)c2ccccc12
- outcome [10]: inactive
- outcome [2]: inactive

SMILES: Cc1ccc(-n2nc(C)c(NC(=O)CCl)c2C)cc1C
- outcome [10]: inactive
- outcome [2]: inactive

SMILES: COc1ccc(N(C(=O)CCl)C(C(=O)NCCc2ccccc2)c2cccs2)cc1Cl (stereo not given)
- outcome [10]: inactive
- outcome [2]: inactive

SMILES: CC1CCN(c2ccc(-c3cccc(NC(=O)C(F)(F)F)c3)nn2)CC1
- outcome [10]: inactive
- outcome [2]: inactive

SMILES: CCS(=O)(=O)c1ncc(Cl)c(C(=O)Nc2ccc(S(=O)(=O)N(C)c3ccccc3)cc2)n1
- outcome [10]: inactive
- outcome [2]: inactive

SMILES: OC(CNCC(c1ccc(Cl)cc1Cl)c1c[nH]c2ccccc12)c1ccccc1 (stereo not given)
- outcome [10]: inactive
- outcome [2]: inactive

SMILES: COc1ccc(C2C(O)C(c3c[nH]c4ccccc34)=NN2C(=O)CCl)cc1 (stereo not given)
- outcome [10]: inactive
- outcome [2]: inactive

SMILES: COc1ccc(-c2sc3ccccc3c2-c2ccc(OCCN(C)C)cc2)cc1
- outcome [10]: inactive
- outcome [2]: inactive

SMILES: N#C[C@@H]1[C@H](c2ccc(C#CC3CCCC3)cc2)[C@H](CO)N1C(=O)Nc1ccc(F)cc1
- outcome [10]: inactive
- outcome [2]: inactive

SMILES: C#Cc1cc(N2CCN(C(=O)c3ccoc3)CC2)n2nc(-c3cccc(Cl)c3)cc2n1
- outcome [10]: inactive
- outcome [2]: inactive

SMILES: Cc1cc(=O)n2c3c(c4c(cc13)c(CN(C)C)cc(=O)n4C)OC2
- outcome [10]: inactive
- outcome [2]: inactive

SMILES: N#C[C@H]1[C@H](c2ccc(C#CC3CCCC3)cc2)[C@@H](CO)N1C(=O)Nc1ccc(F)cc1
- outcome [10]: inactive
- outcome [2]: inactive

SMILES: CC1OC(CC(=O)O)CC2=C1C(=O)c1c(O)cccc1C2=O (stereo not given)
- outcome [10]: inactive
- outcome [2]: inactive

SMILES: C[C@H](CO)N1C[C@H](C)[C@@H](CN(C)S(=O)(=O)c2ccc(F)cc2)OCCCC[C@H](C)Oc2ccc(NS(=O)(=O)c3ccc(Cl)cc3)cc2C1=O
- outcome [10]: inactive
- outcome [2]: inactive

SMILES: COc1cc(/C=N/Nc2nc(Nc3ccc(C)cc3)nc(-n3nc(C)cc3C)n2)cc(OC)c1OC
- outcome [10]: inactive
- outcome [2]: inactive

SMILES: O=c1c(Cl)c(Cl)cnn1-c1ccccc1
- outcome [10]: inactive
- outcome [2]: inactive

SMILES: C[C@H]1CN([C@@H](C)CO)C(=O)c2c(c3ccccc3n2C)-c2ccccc2CO[C@H]1CN(C)S(=O)(=O)c1ccc([N+](=O)[O-])cc1
- outcome [10]: inactive
- outcome [2]: inactive

SMILES: CCS(=O)(=O)c1ncc(Cl)c(C(=O)Nc2ccc(C)cc2)n1
- outcome [10]: inactive
- outcome [2]: inactive

SMILES: Cc1cc(C)c2nc(C)cc(N/N=C/c3ccc(O)cc3)c2c1
- outcome [10]: inactive
- outcome [2]: inactive

SMILES: O=c1c(Br)c(Br)cnn1-c1ccccc1
- outcome [10]: inactive
- outcome [2]: inactive

SMILES: COc1ccc(N(C(=O)CCl)C(C(=O)NC2CCCCC2)c2cccnc2)cc1 (stereo not given)
- outcome [10]: inactive
- outcome [2]: inactive

SMILES: COc1cccc(/C=N/Nc2cc(C)nc(-c3ccccc3O)n2)c1O
- outcome [10]: inactive
- outcome [2]: inactive
- outcome [3]: inactive

SMILES: O=c1c2ccccc2cnn1-c1nc2ccccc2[nH]1
- outcome [10]: inactive
- outcome [2]: inactive

SMILES: CCC[C@H](CN[C@@H](CNC)[C@H](C)CC)NCCc1cc(C(F)(F)F)cc(C(F)(F)F)c1
- outcome [10]: inactive
- outcome [2]: inactive

SMILES: CCN(CC)S(=O)(=O)c1cc([N+](=O)[O-])ccc1NNC(=O)Nc1ccc(Cl)c(Cl)c1
- outcome [10]: inactive
- outcome [2]: inactive

SMILES: O=C(Nc1ccc2nc3n(c(=O)c2c1)CCCCC3)c1cc([N+](=O)[O-])ccc1F
- outcome [10]: inactive
- outcome [2]: inactive

— PubChem BioAssay
